Records with an inconclusive call do not appear. Active and inactive are the calls of the source. Unless noted, the call rests on the fitted dose curve; in most records, active means well fitted curve in the direction sought with a large enough effect; inconclusive means small, poorly fitted or top-dose-only effect, or another doubt; inactive means no such curve, though single readings can be large; an effect the other way counts as inactive or inconclusive.
How the values were obtained:
[1] = Cell Viability - Hek293 (AID 427;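 active means compounds whose dose-response curve shows a full or clear partial loss of cell viability, called from curve shape rather than a numeric limit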;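 further: potency means the concentration at half of the fitted maximal effect; cells exposed to compound for 40 hours at 37 °C before reading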); conditions: qHTS
Outline: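 HEK293 cells in complete medium were exposed to compound for 40 hr at 37 °C, then cellular ATP was read by CellTiter-Glo luminescence. Data were normalized to DMSO (basal) and 100 uM tamoxifen (100% inhibition), and AC50 came from Hill fits.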

[2] = Cell Viability - HepG2 (AID 433; calls by dose curve;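 further: potency means the concentration at half of the fitted maximal effect; potency for ATP loss meaning cytotoxicity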); conditions: qHTS
Outline: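 Cytotoxicity is scored as loss of intracellular ATP in HepG2 cells exposed to compounds for 40 h. Concentration-response curves, normalized to DMSO and 100 uM tamoxifen, give AC50 values.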

[3] = Cell Viability - MRC5 (AID 434; calls by dose curve;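 further: potency means the concentration at half of the fitted maximal effect; potency reflects cytotoxicity seen as loss of intracellular ATP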); conditions: MRC5 lung fibroblast viability, qHTS
Outline: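 ATP luminescence read-out (CellTiter-Glo, 20 min RT) after 40 hr, 37 °C compound exposure of 1500 MRC5 cells/well. Data normalized to DMSO (basal) and 100 uM tamoxifen (100% inhibition); AC50 from standard Hill equation.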

[4] = Cell Viability - SK-N-SH (AID 435; calls by dose curve;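 further: potency means the concentration at half of the fitted maximal effect; compound exposure lasted 40 h at 37 °C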); conditions: SK-N-SH neuroblastoma cell viability qHTS
Outline: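 Cells seeded at 1500 per well and incubated 5 hr at 37 °C. Compound added, then 40 hr at 37 °C. CellTiter-Glo added, 20 min at room temperature, luminescence read.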

[5] = target: Mitogen-activated protein kinase 10 (Mus musculus) (UniProt Q61831); test: JNK3 AlphaScreen Assay (AID 530; active means well fitted curve in either direction with a large enough effect, not every such curve was filed as active;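 further: kinase came from lysate of stimulated human HepG2 cells; signal reports phosphorylation of biotinylated GST-cJun 1-79 at Ser73 with 10 µM ATP; on the % scale 0 is the no-effect control and ±100 the full control effect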)
Outline: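 HepG2 lysate (IL-1b/TNFa pre-activated) + biotin-GST-cJun 1-79 + anti-pSer73 cJun; cpd titration, 15 min RT; ATP 10 uM start; Tris pH 7.6, MgCl2, DTT, vanadate; beads in EDTA buffer; AlphaScreen.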

[6] = Cell Viability - N2a (AID 540); conditions: N2a mouse neuroblastoma cell viability; activity change, negative = cytotoxicity: at 92.2 µM (top of the series);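 further: plate controls were DMSO alone for no effect and tamoxifen control for full effect; nearly all actives have a fitted effect of over 45% in size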
Outline: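 In this qHTS cytotoxicity screen, ATP-dependent luciferase luminescence reports viable N2a cells after a 40 hr compound exposure in complete culture medium. Potencies are AC50 values from standard Hill equation fits.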

[7] = Cell Viability - NIH 3T3 (AID 541); conditions: NIH 3T3 cell viability, qHTS; activity change, negative = cytotoxicity: at 92.2 µM (top of the series);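 further: plate controls were DMSO alone for no effect and tamoxifen positive control for full effect; nearly all actives have a fitted effect of over 25% in size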
Outline: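 In this cytotoxicity screen, acute toxicity is scored as an ATP drop measured by CellTiter-Glo in NIH 3T3 fibroblasts following a 40 hr, 37 °C incubation with compound.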

[8] = Cell Viability - H-4-II-E (AID 543); further: potency means the concentration at half of the fitted maximal effect; nearly all actives have a fitted effect of over 35% in size
Outline: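 AC50 from Hill-modelled qHTS concentration-response curves. H-4-II-E rat hepatoma cells in complete medium, 40 hr exposure at 37 °C, viability by CellTiter-Glo ATP luminescence.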

[9] = Cell Viability - Renal Proximal Tubule (AID 545); further: nearly all actives have a fitted effect of over 40% in size
Outline: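 Cytotoxicity is scored as a concentration-dependent drop in cellular ATP in primary rat renal proximal tubule cells exposed for 40 hr. AC50 derives from Hill modelling.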

[10] = Cell Viability - Mesenchymal (AID 546);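 further: cells exposed to compound for 40 hours before reading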
Outline: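 Human renal mesenchymal cells (glomerulus-derived), 1000 cells/well, 5 hr 37 °C pre-incubation; compound 40 hr, 37 °C; CellTiter-Glo, 20 min RT; luminescence; AC50 via Hill equation.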

[11] = Cellular Toxicity (caspase-3) HepG2 (AID 654);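 further: cells exposed to compound for 16 hours before reading; 0% = DMSO alone and 100% = caspase signal from 100 µM tamoxifen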
Outline: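 Concentration-response AC50 values reflect caspase-3/7 induction in HepG2 cells after 16 hours of compound exposure, quantified by luminescence from liberated aminoluciferin and referenced to 100 uM tamoxifen as full stimulation.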

[12] = Cellular Toxicity (caspase-3) HUV-EC-C (AID 656)
Outline: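 Read-out: luminescence proportional to caspase 3/7 activity, measured 20 min after adding Caspase-Glo 3/7 reagent. Cells (HUV-EC-C) had received compound for 16 hr at 37°C. Increases relative to DMSO and 100 uM tamoxifen gave concentration-response AC50 values.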

[13] = Cellular Toxicity (caspase-3) SHSY5Y (AID 657)
Outline: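 Cells plated and incubated 5 h at 37 °C, dosed over a concentration range, incubated 16 h, then given Caspase-Glo 3/7 reagent for 1 h at room temperature before luminescence reading. Staurosporine (10 uM) defined full stimulation.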

[14] = Cellular Toxicity (caspase-3) BJ (AID 658);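 further: 0% = DMSO basal and 100% = 10 µM staurosporine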
Outline: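 qHTS, BJ fibroblasts, 1000 cells/well; 5 hr preincubation, 16 hr compound, 37 °C; Caspase-Glo 3/7 reagent, 1 hr RT; luminescence. DMSO = 0%, 10 uM staurosporine = 100%. Hill-equation AC50.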

[15] = Cellular Toxicity (caspase-3) MRC-5 (AID 659);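 further: 0% = DMSO basal and 100% = 10 µM staurosporine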
Outline: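 MRC-5 fibroblasts, 1500/well; 16 h cpd, 37 °C; Caspase-Glo 3/7, 1 h RT; lumi read. Norm: DMSO = 0%, 10 uM staurosporine = 100%. Hill-fit AC50 from qHTS conc-response.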

[16] = Cellular Toxicity (caspase-3) Mesangial (AID 660);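 further: cells exposed to compound for 16 h before the caspase read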
Outline: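 AC50 values come from Hill-equation fits of caspase 3/7 activation, measured as Caspase-Glo luminescence in human glomerular mesangial cells exposed to compound for 16 h at 37 °C; 100% set by 100 uM tamoxifen.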

[17] = Cellular Toxicity (caspase-3) SK-N-SH (AID 661);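 further: 0% = DMSO basal and 100% = 10 µM staurosporine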
Outline: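 Apoptosis readout in SK-N-SH neuroblastoma: Caspase-Glo 3/7 luminescence following 16 hr treatment in complete culture medium. Normalization used DMSO and 10 uM staurosporine controls.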

[18] = Cellular Toxicity (caspase-3) H-4-II-E (AID 663); conditions: Potency: caspase-3 activation;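 further: cells exposed to compound for 16 hr before readout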
Outline: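 H-4-II-E rat hepatoma, 1500 cells/well, 5 hr settle at 37 °C; compound 16 hr, 37 °C, complete medium; Caspase-Glo 3/7, 20 min RT; luminescence. DMSO = 0%, 100 uM tamoxifen = 100%; Hill-equation AC50.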

[19] = Cellular Toxicity (caspase-3) Hek293 (AID 664); conditions: HEK293 caspase-3 activation, DMSO = 0%, 100 µM tamoxifen = 100%; at 92.2 µM (top of the series);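 further: cells exposed to compound for 16 h at 37 °C before readout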
Outline: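 Apoptosis readout: Caspase-Glo 3/7 signal in human HEK293 cells following 16-hour compound incubation. Responses scaled between DMSO baseline and 100 uM tamoxifen.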

[20] = Cellular Toxicity (caspase-3) N2a (AID 665);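 further: compound exposure lasted 16 h at 37 °C before readout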
Outline: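 Concentration-response qHTS: compound-induced caspase-3/7 luminescence in N2a cells (16 h, 37 °C), relative to DMSO and 10 uM staurosporine controls; AC50 obtained using the standard Hill equation.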

[21] = Cellular Toxicity (caspase-3) Renal Proximal Tubule (AID 667);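 further: cells exposed to compound for 16 hours at 37 °C before detection; 0% = DMSO basal and 100% = 10 µM staurosporine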
Outline: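 In qHTS format, rat primary proximal tubule cells seeded at 1000 per well are exposed to compounds for 16 hours at 37 °C. An increase in Caspase-Glo 3/7 luminescence indicates caspase activation.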

[22] = target: Cytochrome P450 3A4 (Homo sapiens) (UniProt P08684); test: qHTS Assay for Inhibitors and Substrates of Cytochrome P450 3A4 (AID 884); further: on the % scale 0 is the no-effect control and ±100 the full control effect; nearly all actives have a fitted effect of over 50% in size
Outline: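 Luminescent readout of luciferin produced by CYP3A4 (20 nM) dealkylation of Luciferin-PPXE, 25 uM (its KM). NADPH-driven reaction ran 60 min at RT after 10 min compound preincubation; data scaled to 57 uM ketoconazole as 100% inhibition.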

[23] = MultiTox-Fluor Cytotoxicity Assay - LYMP1-001 - Dead Cells (AID 946);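 further: 0% = DMSO and 100% = tetraoctylammonium bromide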
Outline: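 LYMP1-001 lymphoblastoid cells (2500/well) treated 16 h at 37 C. Dead-cell protease cleavage of bis-AAF-R110 read at Ex/Em 485/520. Normalized to DMSO and 15 uM tetraoctylammonium bromide; AC50 from Hill fits.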

[24] = MultiTox-Fluor Cytotoxicity Assay - LYMP1-001 - Live Cells (AID 947);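 further: 0% = DMSO only and full inhibition = tetraoctylammonium bromide control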
[25] = Cell Viability - LYMP1-002 - Assay at 16 hr (AID 948);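 further: 0% = DMSO alone and full effect = 92 µM tetraoctylammonium bromide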
Outline: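 Acute cytotoxicity is scored as a concentration-dependent fall in intracellular ATP in a human lymphoblastoid line (LYMP1-002) after 16 hr compound exposure at 37 C, measured by luciferase luminescence.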

[26] = MultiTox-Fluor Cytotoxicity Assay - LYMP1-002 - Live Cells (AID 955); further: on the % scale 0 is the no-effect control and ±100 the full control effect
Outline: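 In this qHTS viability format, lymphoblastoid cells (LYMP1-002, human) received compound for 16 hr at 37 C. Fluorogenic GF-AFC cleavage by viable cells was detected at 405/510 nm after 1 h at room temperature.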

[27] = MultiTox-Fluor Cytotoxicity Assay - LYMP1-003 - Dead Cells (AID 961);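 further: 0% = DMSO and 100% = tetraoctylammonium bromide; nearly all actives have a fitted effect of over 70% in size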
Outline: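 LYMP1-003 human lymphoblastoid cells (2500/well) exposed to compound 16 h at 37 C in complete medium; dead-cell protease read with bis-AAF-R110 fluorescence (Ex/Em 485/520) after 60 min at room temperature. Normalized to DMSO and 15 uM tetraoctylammonium bromide; AC50 from Hill fit.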

[28] = MultiTox-Fluor Cytotoxicity Assay - LYMP1-003 - Live Cells (AID 962);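 further: 0% = DMSO only and full loss = 92 µM tetraoctylammonium bromide; cytotoxic hits lower the live-cell protease signal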
Outline: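 Human lymphoblastoid line LYMP1-003 in complete culture medium, treated 16 hr with titrated compounds. Viable cells quantified via cell-permeant GF-AFC substrate fluorescence; AC50 derived by Hill fitting.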

[29] = Cell Viability - LYMP1-003 - Assay at 24 hr (AID 963);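 further: plate controls were DMSO only for no effect and tetraoctylammonium bromide positive control for full effect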
Outline: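 The lymphoblastoid line was treated with titrated compounds for 24 hours, and viable cell number estimated from luciferase-based ATP luminescence.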

[30] = Cell Viability - LYMP2-003 (AID 965);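 further: cells exposed to compounds for 24 h before reading; 0% = DMSO only and full effect = 92 µM tetraoctylammonium bromide; nearly all actives have a fitted effect of over 50% in size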
Outline: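 Acute cytotoxicity is scored as a concentration-dependent drop in intracellular ATP, measured by luciferase luminescence in human lymphoblastoid cells treated for 24 hours at 37 C. AC50 values derive from Hill-equation modelling.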

[31] = Cell Viability - LYMP2-004 (AID 966);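 further: cells exposed to compound for 24 h; plate controls were DMSO only for no effect and tetraoctylammonium bromide control for full effect; nearly all actives have a fitted effect of over 65% in size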
Outline: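 Viable-cell number estimated from ATP luminescence (CellTiter-Glo) in 2500 human lymphoblastoid cells/well after 24 hr at 37 C with compound. AC50 fitted to the standard Hill equation.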

[32] = Cell Viability - LYMP2-009 (AID 968);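 further: potency means the concentration at half of the fitted maximal effect; cells exposed to compound for 24 h at 37 °C; nearly all actives have a fitted effect of over 55% in size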
[33] = Cell Viability - LYMP2-013 (AID 970);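 further: cells exposed to compound for 24 h at 37 °C; 0% = DMSO only and full inhibition = tetraoctylammonium bromide control; nearly all actives have a fitted effect of over 55% in size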
Outline: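 In complete culture medium, human lymphoblastoid cells were dosed for 24 hr at 37 C, with tetraoctylammonium bromide (6.4pM to 92 uM) as positive control. Viability reflects luciferase-based ATP signal; AC50 derived from concentration-response curves.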

Sequence of Cytochrome P450 3A4 (Homo sapiens) (P08684 whole entry, looked up): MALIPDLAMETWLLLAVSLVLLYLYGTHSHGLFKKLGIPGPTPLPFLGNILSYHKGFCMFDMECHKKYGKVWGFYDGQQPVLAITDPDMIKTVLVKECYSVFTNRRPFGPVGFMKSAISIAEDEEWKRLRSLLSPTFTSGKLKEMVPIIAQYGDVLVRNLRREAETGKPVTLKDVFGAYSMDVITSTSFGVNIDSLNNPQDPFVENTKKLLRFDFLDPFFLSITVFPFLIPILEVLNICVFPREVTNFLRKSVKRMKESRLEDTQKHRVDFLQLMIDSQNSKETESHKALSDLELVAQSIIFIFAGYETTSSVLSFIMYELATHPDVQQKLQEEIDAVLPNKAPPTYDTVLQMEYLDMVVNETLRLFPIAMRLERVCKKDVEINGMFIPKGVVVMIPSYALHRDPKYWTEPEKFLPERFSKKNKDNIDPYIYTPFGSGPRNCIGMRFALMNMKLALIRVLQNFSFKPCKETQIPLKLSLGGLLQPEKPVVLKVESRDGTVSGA

O=[N+]([O-])c1cccc(CCl)c1
active: activity change, negative = cytotoxicity [7] -132% | Potency [8] 50.1 µM | Potency [32] 79.4 µM
inactive: Potency [1] > 92 µM | Potency [2] > 92 µM | Potency [3] > 92 µM | Potency [4] > 92 µM | Potency [5] | Potency [6] | outcome [9] | Potency [10] | outcome [11] | outcome [12] | outcome [13] | outcome [14] | outcome [15] | outcome [16] | Potency [17] | Potency [18] | caspase-3 activation [19] -1.48% | outcome [20] | outcome [21] | Potency [22] | outcome [23] | outcome [24] | outcome [25] | outcome [26] | Potency [27] | outcome [28] | outcome [29] | Potency [30] | Potency [31] | Potency [33]
